In the supplement of paper PMC9942566:
± gives the standard deviation of the averaged measurements.

Test system: Serratia marcescens K904 PosmB-luxCDABE reporter (pMQ747)
Assay: PosmB-lux reporter fold induction (RLU/OD600 relative to no-compound control), highest over Biolog concentrations; higher = stronger Rcs reporter activation
Settings: wild type K904; 4 h
Procedure: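 Serratia marcescens K904 (wild type) or its isogenic ΔrcsB mutant, carrying the Rcs-dependent PosmB-luxCDABE reporter plasmid pMQ747, was grown in LB at OD600 0.1 in Biolog Phenotype MicroArray plates PM11-20 for 4 h at 30-32°C. Each compound is present at 3-4 proprietary concentrations (not stated); per the Fig. S1 legend the value given is the highest fold over those wells. Three independent trials.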

| SMILES | PosmB-lux reporter fold induction |
| --- | --- |
| O=C(OC[C@H]1O[C@@H](OC(=O)c2cc(O)c(O)c(OC(=O)c3cc(O)c(O)c(O)c3)c2)[C@H](OC(=O)c2cc(O)c(O)c(OC(=O)c3cc(O)c(O)c(O)c3)c2)[C@@H](OC(=O)c2cc(O)c(O)c(OC(=O)c3cc(O)c(O)c(O)c3)c2)[C@@H]1OC(=O)c1cc(O)c(O)c(OC(=O)c2cc(O)c(O)c(O)c2)c1)c1cc(O)c(O)c(OC(=O)c2cc(O)c(O)c(O)c2)c1 [tannic acid] (Biolog plate: PM17, well positions: F9-12) | 1.5 ± 0.49 |
| CCCCCCCCCCCC[N+](C)(C)CCCS(=O)(=O)[O-] [lauryl sulfobetaine] (Biolog plate: PM19, well positions: G1-4) | 2.95 ± 1.1 |
| CC1COc2c(N3CCN(C)CC3)c(F)cc3c(=O)c(C(=O)O)cn1c23 (stereo not given) [Ofloxacin] (Biolog plate: PM11, well positions: H9-12) | 1.25 ± 0.35 |
| O=c1ccc2ccc(O)cc2o1 [umbelliferone] (Biolog plate: PM19, well positions: C5-8) | 1.07 ± 0.18 |
| CCC[C@@H]1C[C@@H](C(=O)N[C@@H]([C@H]2O[C@H](SC)[C@H](O)[C@@H](O)[C@H]2O)[C@@H](C)O)N(C)C1 [Lincomycin] (Biolog plate: PM11, well positions: A9-12) | 1.16 ± 0.14 |
| Cc1cc(C)nc(NS(=O)(=O)c2ccc(N)cc2)n1 [Sulfamethazine] (Biolog plate: PM12, well positions: D5-8) | 3.6 ± 0.65 |
| CN[C@H](CC(C)C)C(=O)N[C@H]1C(=O)N[C@@H](CC(N)=O)C(=O)N[C@H]2C(=O)N[C@H]3C(=O)N[C@H](C(=O)N[C@H](C(=O)O)c4cc(O)cc(O)c4-c4cc3ccc4O)[C@H](O)c3ccc(c(Cl)c3)Oc3cc2cc(c3O[C@@H]2O[C@H](CO)[C@@H](O)[C@H](O)[C@H]2O[C@H]2C[C@](C)(N)[C@H](O)[C@H](C)O2)Oc2ccc(cc2Cl)[C@H]1O [Vancomycin] (Biolog plate: PM12, well positions: C5-8) | 5.39 ± 2 |
| Cn1c(=O)c2c(ncn2C)n(C)c1=O [caffeine] (Biolog plate: PM17, well positions: H5-8) | 1.68 ± 0.37 |
| CC1(C)S[C@@H]2[C@H](NC(=O)C(C(=O)O)c3ccccc3)C(=O)N2[C@H]1C(=O)O (stereo not given in full) [Carbenicillin] (Biolog plate: PM14, well positions: G5-8) | 42 ± 28 |
| CC1(C)S[C@@H]2[C@H](NC(=O)C(C(=O)O)c3ccccc3)C(=O)N2[C@H]1C(=O)O (stereo not given in full) [Carbenicillin] (Biolog plate: PM12, well positions: A9-12) | 2.2 ± 0.17 |
| CC[C@H]1OC(=O)[C@H](C)[C@@H](O[C@H]2C[C@@](C)(OC)[C@@H](O)[C@H](C)O2)[C@H](C)[C@@H](O[C@@H]2O[C@H](C)C[C@H](N(C)C)[C@H]2O)[C@](C)(O)C[C@@H](C)C(=O)[C@H](C)[C@@H](O)[C@]1(C)O [Erythromycin] (Biolog plate: PM11, well positions: F5-8) | 1.38 ± 0.32 |
| CN[C@@H]1[C@H](O)[C@H](NC)[C@H]2O[C@@]3(O)C(=O)C[C@@H](C)O[C@H]3O[C@@H]2[C@H]1O [Spectinomycin] (Biolog plate: PM12, well positions: G1-4) | 1.57 ± 0.26 |
| Cc1cc(N)c2ccccc2[n+]1CCCCCCCCCC[n+]1c(C)cc(N)c2ccccc21 [Dequalinium chloride] (Biolog plate: PM13, well positions: A5-8) | 1.23 ± 0.086 |
| O=C(O)CN(CCN(CC(=O)O)CC(=O)O)CC(=O)O (Biolog plate: PM15, well positions: B5-8) | 1.66 ± 0.13 |
| CCn1cc(C(=O)O)c(=O)c2cc(F)c(N3CCNCC3)nc21 [Enoxacin] (Biolog plate: PM11, well positions: E5-8) | 2.1 ± 0.62 |
| CC1(C)S[C@@H]2[C@H](NC(=O)[C@H](N)c3ccccc3)C(=O)N2[C@H]1C(=O)O [Ampicillin] (Biolog plate: PM13, well positions: A2-4) | 1.39 ± 0.02 |
| CO[C@H]1C[C@H](O[C@H]2[C@H](C)[C@@H](O[C@@H]3O[C@H](C)C[C@H](N(C)C)[C@H]3OC(C)=O)[C@@H](C)C[C@@]3(CO3)C(=O)[C@H](C)[C@@H](OC(C)=O)[C@@H](C)[C@@H](C)OC(=O)[C@@H]2C)O[C@@H](C)[C@@H]1OC(C)=O [troleandomycin] (Biolog plate: PM20, well positions: H9-12) | 1.36 ± 0.24 |
| NCC[C@H](O)C(=O)N[C@@H]1C[C@H](N)[C@@H](O[C@H]2O[C@H](CN)[C@@H](O)[C@H](O)[C@H]2O)[C@H](O)[C@H]1O[C@H]1O[C@H](CO)[C@@H](O)[C@H](N)[C@H]1O [Amikacin] (Biolog plate: PM11, well positions: A2-4) | 1.4 ± 0.2 |
| CN[C@@H]1[C@H](O[C@H]2[C@H](O[C@H]3[C@H](O)[C@@H](O)[C@H](N=C(N)N)[C@@H](O)[C@@H]3N=C(N)N)O[C@@H](C)[C@]2(O)C=O)O[C@@H](CO)[C@H](O)[C@H]1O [streptomycin] (Biolog plate: PM16, well positions: E1-4) | 0.916 ± 0.16 |
| CN(C)c1ccc(O)c2c1C[C@H]1C[C@H]3[C@H](N(C)C)C(O)=C(C(N)=O)C(=O)[C@@]3(O)C(O)=C1C2=O [Minocycline] (Biolog plate: PM11, well positions: C9-12) | 2.54 ± 0.15 |

| SMILES | PosmB-lux reporter fold induction |
| --- | --- |
| Nc1ccc(S(=O)(=O)Nc2nccs2)cc1 [Sulfathiazole] (Biolog plate: PM12, well positions: F5-8) | 1.88 ± 0.029 |
| CO/N=C(\C(=O)N[C@@H]1C(=O)N2C(C(=O)O)=C(CSc3nc(=O)c(O)nn3C)CS[C@H]12)c1csc(N)n1 [Ceftriaxone] (Biolog plate: PM11, well positions: G1-4) | 1.64 ± 0.43 |
| NC[C@@H]1O[C@H](O[C@H]2[C@@H](O)[C@H](O[C@@H]3[C@@H](O)[C@H](N)C[C@H](N)[C@H]3O[C@H]3O[C@H](CN)[C@@H](O)[C@H](O)[C@H]3N)O[C@@H]2CO)[C@H](N)[C@@H](O)[C@@H]1O [Neomycin] (Biolog plate: PM11, well positions: F9-12) | 1.51 ± 0.15 |
| CC1(C)S[C@@H]2[C@H](NC(=O)COc3ccccc3)C(=O)N2[C@H]1C(=O)O.CN(C)[C@@H]1C(O)=C(C(=O)NCN2CCN(CCO)CC2)C(=O)[C@@]2(O)C(O)=C3C(=O)c4c(O)cccc4[C@@](C)(O)[C@H]3C[C@@H]12 [Penimepicycline] (Biolog plate: PM12, well positions: B5-8) | 3.22 ± 1.1 |
| CC1(C)S[C@@H]2[C@H](NC(=O)[C@H](N)c3ccc(O)cc3)C(=O)N2[C@H]1C(=O)O [Amoxicillin] (Biolog plate: PM11, well positions: B1-4) | 2.48 ± 0.35 |
| C[n+]1c2cc(N)ccc2cc2ccc(N)cc21.Nc1ccc2cc3ccc(N)cc3nc2c1 [Acriflavine] (Biolog plate: PM14, well positions: A2-4) | 1.45 ± 0.32 |
| C[C@@H]1NC(=O)[C@@H](N)CNC(=O)[C@H](C2CCNC(=N)N2)NC(=O)/C(=C/NC(N)=O)NC(=O)[C@H](CNC(=O)CC(N)CCCN)NC1=O.N=C1NCC[C@H]([C@@H]2NC(=O)/C(=C/NC(N)=O)NC(=O)[C@H](CNC(=O)C[C@@H](N)CCCN)NC(=O)[C@H](CO)NC(=O)[C@@H](N)CNC2=O)N1 [Capreomycin] (Biolog plate: PM11, well positions: D1-4) | 1.24 ± 0.1 |
| N[C@H](CO)C(=O)O [D-serine] (Biolog plate: PM17, well positions: A2-4) | 2.39 ± 1.2 |
| [Cl-].[Cs+] [Cesium chloride] (Biolog plate: PM13, well positions: F1-4) | 1.41 ± 0.16 |
| N[C@@H]1CONC1=O [D-Cycloserine] (Biolog plate: PM15, well positions: B1-4) | 1.37 ± 0.23 |
| Cc1cc(NS(=O)(=O)c2ccc(N)cc2)no1 [Sulfa-methoxazole] (Biolog plate: PM12, well positions: G5-8) | 2.26 ± 0.52 |
| CCCCCCCCCCCC[N+](C)(C)C [Dodecyltrimethyl ammonium bromide] (Biolog plate: PM12, well positions: H9-12) | 2.03 ± 0.22 |
| CN(C)[C@@H]1C(O)=C(C(N)=O)C(=O)[C@@]2(O)C(O)=C3C(=O)c4c(O)ccc(Cl)c4[C@@H](O)[C@H]3C[C@@H]12 [Demeclocycline] (Biolog plate: PM11, well positions: D5-8) | 1.53 ± 0.45 |
| CCn1cc(C(=O)O)c(=O)c2cc(F)c(N3CCNCC3)cc21 [norfloxacin] (Biolog plate: PM16, well positions: B1-4) | 1.02 ± 0.2 |
| CO[C@H]1/C=C/O[C@@]2(C)Oc3c(C)c(O)c4c(O)c(c(/C=N/N5CCN(C)CC5)c(O)c4c3C2=O)NC(=O)/C(C)=C\C=C\[C@H](C)[C@H](O)[C@@H](C)[C@@H](O)[C@@H](C)[C@H](OC(C)=O)[C@@H]1C [Rifampicin] (Biolog plate: PM12, well positions: H5-8) | 4.01 ± 0.98 |
| OCC(O)CS (stereo not given) [thioglycerol] (Biolog plate: PM19, well positions: H5-8) | 1.22 ± 0.31 |
| CN(C)[C@@H]1C(O)=C(C(N)=O)C(=O)[C@@]2(O)C(O)=C3C(=O)c4c(O)cccc4[C@@](C)(O)[C@H]3C[C@@H]12 [Tetracycline] (Biolog plate: PM12, well positions: A5-8) | 1.53 ± 0.2 |
| On1ccccc1=S [1-Hydroxy-pyridine-2-thione] (Biolog plate: PM14, well positions: C5-8) | 4.06 ± 1.3 |
| CC(CN1c2ccccc2Sc2ccccc21)N(C)C (stereo not given) [Promethazine] (Biolog plate: PM14, well positions: H5-8) | 4.68 ± 1.8 |
| CC[C@H]1OC(=O)C[C@@H](O)[C@H](C)[C@@H](O[C@@H]2O[C@H](C)[C@@H](O[C@H]3C[C@@](C)(O)[C@@H](O)[C@H](C)O3)[C@H](N(C)C)[C@H]2O)[C@@H](CC=O)C[C@@H](C)C(=O)/C=C/C(C)=C/[C@@H]1CO[C@@H]1O[C@H](C)[C@@H](O)[C@@H](OC)[C@H]1OC [Tylosin] (Biolog plate: PM13, well positions: H9-12) | 1.21 ± 0.18 |
